Laboratory results reported in PubChem BioAssay AID1159580 (chemical genetic matrix, 2015).
The campaign covered roughly 5,500 compounds. About 2,000 (36%) were called active. Roughly 18% stayed inconclusive and do not appear here. No stated cut-off is given here; in the data, active means normalized growth mostly below about 0.91 (no sharp cut-off); inconclusive means no clear call, values can overlap the other calls; inactive means mostly above about 0.92. The list shows a part of the results.

Experiment: chemical genetic growth profiling, strain panel (AID 1159580);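 further: tested at 20 µM; growth read once vehicle control cultures reached saturation at 30 °C; 1 = growth at the plate median or of vehicle wells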
Conditions: growth OD
[1] = S. cerevisiae deletion strains, locus YHR030C, strain SLT2, stronger effect = lower value

Measured: normalized growth

Cc1cccc(C)c1NC(=O)C(C)Oc1ccc(Cl)cc1Cl (configuration not stated)
inactive: S. cerevisiae deletion strains, locus YAL013W, strain DEP1, stronger effect = lower value 1.01 | S. cerevisiae deletion strains, locus YBR229C, strain ROT2, stronger effect = lower value 1 | S. cerevisiae deletion strains, locus YDL101C, strain DUN1, stronger effect = lower value 1.01 | S. cerevisiae deletion strains, locus YDR150W, strain NUM1, stronger effect = lower value 1.02 | S. cerevisiae deletion strains, locus YEL061C, strain CIN8, stronger effect = lower value 0.996 | S. cerevisiae deletion strains, locus YGR078C, strain PAC10, stronger effect = lower value 1 | [1] 0.989 | S. cerevisiae deletion strains, locus YHR087W, strain rtc3, stronger effect = lower value 1.01 | S. cerevisiae deletion strains, locus YJL187C, strain SWE1, stronger effect = lower value 1.01 | S. cerevisiae deletion strains, locus YJR043C, strain POL32, stronger effect = lower value 1 | S. cerevisiae deletion strains, locus YJR075W, strain HOC1, stronger effect = lower value 0.998 | S. cerevisiae deletion strains, locus YKL190W, strain CNB1, stronger effect = lower value 0.999 | S. cerevisiae deletion strains, locus YLR039C, strain RIC1, stronger effect = lower value 0.961 | S. cerevisiae deletion strains, locus YLR058C, strain SHM2 (second series), stronger effect = lower value 0.997 | S. cerevisiae deletion strains, locus YLR085C, strain ARP6, stronger effect = lower value 1.02 | S. cerevisiae deletion strains, locus YLR262C, strain YPT6, stronger effect = lower value 0.963 | S. cerevisiae deletion strains, locus YML094W, strain GIM5, stronger effect = lower value 1.09 | S. cerevisiae deletion strains, locus YMR219W, strain ESC1, stronger effect = lower value 1.01 | S. cerevisiae deletion strains, locus YMR263W, strain SAP30, stronger effect = lower value 1 | S. cerevisiae deletion strains, locus YMR307W, strain GAS1, stronger effect = lower value 0.929 | S. cerevisiae deletion strains, locus YNL153C, strain GIM3, stronger effect = lower value 1.02 | S. cerevisiae deletion strains, locus YNL298W, strain CLA4 (second series), stronger effect = lower value 1.02 | S. cerevisiae deletion strains, locus YNL322C, strain KRE1, stronger effect = lower value 1 | S. cerevisiae deletion strains, locus YNR030W, strain Alg12, stronger effect = lower value 1.01 | S. cerevisiae deletion strains, locus YOL006C, strain TOP1, stronger effect = lower value 1.04 | S. cerevisiae deletion strains, locus YPL055C, strain LGE1, stronger effect = lower value 1.04 | S. cerevisiae deletion strains, locus YPL241C, strain CIN2, stronger effect = lower value 1.05 | S. cerevisiae deletion strains, locus YPR135W, strain CTF4, stronger effect = lower value 1.01 | S. cerevisiae strains, strain wild type, stronger effect = lower value 0.995

Oc1cc(Cl)ccc1Oc1ccc(Cl)cc1Cl
active: S. cerevisiae deletion strains, locus YAL021C, strain ccr4, stronger effect = lower value 0.0638 | S. cerevisiae deletion strains, locus YAL026C, strain drs2, stronger effect = lower value 0.0609 | S. cerevisiae deletion strains, locus YAL030W, strain snc1, stronger effect = lower value 0.0536 | S. cerevisiae deletion strains, locus YBL061C, strain skt5, stronger effect = lower value 0.0556 | S. cerevisiae deletion strains, locus YBR009C, strain hhf1, stronger effect = lower value 0.061 | S. cerevisiae deletion strains, locus YBR023C, strain chs3, stronger effect = lower value 0.0591 | S. cerevisiae deletion strains, locus YBR171W, strain sec66, stronger effect = lower value 0.0725 | S. cerevisiae deletion strains, locus YBR231C, strain swc5, stronger effect = lower value 0.0579 | S. cerevisiae deletion strains, locus YBR279W, strain paf1, stronger effect = lower value 0.0562 | S. cerevisiae deletion strains, locus YCL011C, strain gbp2, stronger effect = lower value 0.0544 | S. cerevisiae deletion strains, locus YCL016C, strain dcc1, stronger effect = lower value 0.0625 | S. cerevisiae deletion strains, locus YCL069W, strain vba3, stronger effect = lower value 0.0589 | S. cerevisiae deletion strains, locus YCR088W, strain abp1, stronger effect = lower value 0.0589 | S. cerevisiae deletion strains, locus YDL005C, strain med2, stronger effect = lower value 0.0705 | S. cerevisiae deletion strains, locus YDL040C, strain nat1, stronger effect = lower value 0.0546 | S. cerevisiae deletion strains, locus YDR001C, strain nth1, stronger effect = lower value 0.0558 | S. cerevisiae deletion strains, locus YDR069C, strain doa4, stronger effect = lower value 0.0627 | S. cerevisiae deletion strains, locus YDR137W, strain rgp1, stronger effect = lower value 0.0997 | S. cerevisiae deletion strains, locus YDR159W, strain sac3, stronger effect = lower value 0.0882 | S. cerevisiae deletion strains, locus YDR195W, strain ref2 0.117 | S. cerevisiae deletion strains, locus YDR297W, strain sur2, stronger effect = lower value 0.0544 | S. cerevisiae deletion strains, locus YDR334W, strain swr1, stronger effect = lower value 0.0588 | S. cerevisiae deletion strains, locus YDR335W, strain msn5, stronger effect = lower value 0.0583 | S. cerevisiae deletion strains, locus YDR392W, strain spt3, stronger effect = lower value 0.0729 | S. cerevisiae deletion strains, locus YEL003W, strain gim4, stronger effect = lower value 0.0524 | S. cerevisiae deletion strains, locus YEL037C, strain rad23, stronger effect = lower value 0.0551 | S. cerevisiae deletion strains, locus YEL061C, strain CIN8 (second series), stronger effect = lower value 0.0576 | S. cerevisiae deletion strains, locus YER015W, strain faa2, stronger effect = lower value 0.0585 | S. cerevisiae deletion strains, locus YER016W, strain bim1, stronger effect = lower value 0.0591 | S. cerevisiae deletion strains, locus YER111C, strain swi4, stronger effect = lower value 0.0671 | S. cerevisiae deletion strains, locus YER155C, strain BEM2 (second series), stronger effect = lower value 0.0885 | S. cerevisiae deletion strains, locus YFR010W, strain ubp6, stronger effect = lower value 0.0707 | S. cerevisiae deletion strains, locus YGL167C, strain pmr1, stronger effect = lower value 0.0693 | S. cerevisiae deletion strains, locus YGL173C, strain kem1, stronger effect = lower value 0.0649 | S. cerevisiae deletion strains, locus YGL227W, strain vid30, stronger effect = lower value 0.0625 | S. cerevisiae deletion strains, locus YGL240W, strain doc1, stronger effect = lower value 0.0739 | S. cerevisiae deletion strains, locus YGL253W, strain hxk2, stronger effect = lower value 0.054 | S. cerevisiae deletion strains, locus YHR013C, strain ard1, stronger effect = lower value 0.104 | S. cerevisiae deletion strains, locus YHR027C, strain rpn1, stronger effect = lower value 0.059 | [1] 0.104 | S. cerevisiae deletion strains, locus YHR079C, strain IRE1, stronger effect = lower value 0.121 | S. cerevisiae deletion strains, locus YHR142W, strain chs7, stronger effect = lower value 0.0756 | S. cerevisiae deletion strains, locus YJL092W, strain hpr5, stronger effect = lower value 0.0585 | S. cerevisiae deletion strains, locus YJL095W, strain BCK1 (second series), stronger effect = lower value 0.0552 | S. cerevisiae deletion strains, locus YJL095W, strain BCK1, stronger effect = lower value 0.127 | S. cerevisiae deletion strains, locus YJL115W, strain asf1, stronger effect = lower value 0.0692 | S. cerevisiae deletion strains, locus YJL129C, strain trk1, stronger effect = lower value 0.084 | S. cerevisiae deletion strains, locus YJL154C, strain vps35, stronger effect = lower value 0.0565 | S. cerevisiae deletion strains, locus YJL164C, strain tpk1, stronger effect = lower value 0.0601 | S. cerevisiae deletion strains, locus YJL166W, strain qcr8, stronger effect = lower value 0.0623 | S. cerevisiae deletion strains, locus YJR066W, strain TOR1, stronger effect = lower value -0.00201 | S. cerevisiae deletion strains, locus YKL160W, strain elf1, stronger effect = lower value 0.0596 | S. cerevisiae deletion strains, locus YKR026C, strain gcn3, stronger effect = lower value 0.0592 | S. cerevisiae deletion strains, locus YKR091W, strain srl3, stronger effect = lower value 0.0544 | S. cerevisiae deletion strains, locus YLL001W, strain dnm1, stronger effect = lower value 0.0612 | S. cerevisiae deletion strains, locus YLL026W, stronger effect = lower value 0.0561 | S. cerevisiae deletion strains, locus YLL041C, strain sdh2, stronger effect = lower value 0.0533 | S. cerevisiae deletion strains, locus YLR027C, strain aat2, stronger effect = lower value 0.0538 | S. cerevisiae deletion strains, locus YLR113W, strain HOG1, stronger effect = lower value 0.158 | S. cerevisiae deletion strains, locus YLR221C, strain rsa3, stronger effect = lower value 0.0589 | S. cerevisiae deletion strains, locus YLR258W, strain gsy2, stronger effect = lower value 0.0574 | S. cerevisiae deletion strains, locus YLR262C, strain YPT6 (second series), stronger effect = lower value 0.0751 | S. cerevisiae deletion strains, locus YLR320W, strain mms22, stronger effect = lower value 0.0752 | S. cerevisiae deletion strains, locus YLR342W, strain FKS1, stronger effect = lower value 0.0642 | S. cerevisiae deletion strains, locus YLR357W, strain rsc2, stronger effect = lower value 0.118 | S. cerevisiae deletion strains, locus YLR370C, strain arc18, stronger effect = lower value 0.0628 | S. cerevisiae deletion strains, locus YLR384C, strain iki3, stronger effect = lower value 0.057 | S. cerevisiae deletion strains, locus YML120C, strain ndi1, stronger effect = lower value 0.0562 | S. cerevisiae deletion strains, locus YMR058W, strain fet3, stronger effect = lower value 0.0596 | S. cerevisiae deletion strains, locus YMR125W, strain sto1, stronger effect = lower value 0.0732 | S. cerevisiae deletion strains, locus YMR129W, stronger effect = lower value 0.0549 | S. cerevisiae deletion strains, locus YMR205C, strain PFK2, stronger effect = lower value 0.0834 | S. cerevisiae deletion strains, locus YMR231W, strain pep5, stronger effect = lower value 0.0636 | S. cerevisiae deletion strains, locus YNL071W, strain lat1, stronger effect = lower value 0.0584 | S. cerevisiae deletion strains, locus YNL183C, strain NPR1, stronger effect = lower value 0.00315 | S. cerevisiae deletion strains, locus YNL209W, strain ssb2, stronger effect = lower value 0.0563 | S. cerevisiae deletion strains, locus YNL248C, strain rpa49, stronger effect = lower value 0.0865 | S. cerevisiae deletion strains, locus YNL322C, strain KRE1 (second series), stronger effect = lower value 0.0621 | S. cerevisiae deletion strains, locus YNR049C, strain mso1, stronger effect = lower value 0.0553 | S. cerevisiae deletion strains, locus YOR001W, strain rrp6, stronger effect = lower value 0.0701 | S. cerevisiae deletion strains, locus YOR070C, strain gyp1, stronger effect = lower value 0.0564 | S. cerevisiae deletion strains, locus YOR080W, strain dia2, stronger effect = lower value 0.0614 | S. cerevisiae deletion strains, locus YOR083W, strain WHI5, stronger effect = lower value 0.0594 | S. cerevisiae deletion strains, locus YOR106W, strain vam3, stronger effect = lower value 0.066 | S. cerevisiae deletion strains, locus YOR231W, strain MKK1, stronger effect = lower value 0.109 | S. cerevisiae deletion strains, locus YOR265W, strain rbl2, stronger effect = lower value 0.0537 | S. cerevisiae deletion strains, locus YOR270C, strain vph1, stronger effect = lower value 0.0953 | S. cerevisiae deletion strains, locus YOR290C, strain snf2, stronger effect = lower value 0.0603 | S. cerevisiae deletion strains, locus YPL051W, strain arl3, stronger effect = lower value 0.0598 | S. cerevisiae deletion strains, locus YPL078C, strain atp4, stronger effect = lower value 0.0627 | S. cerevisiae deletion strains, locus YPL106C, strain sse1, stronger effect = lower value 0.103 | S. cerevisiae deletion strains, locus YPL240C, strain hsp82, stronger effect = lower value 0.0561 | S. cerevisiae deletion strains, locus YPL256C, strain CLN2, stronger effect = lower value 0.121
